Compound activity from PubChem.
HT1080-NT tox = kills 2HG-producing HT-1080-NT fibrosarcoma cells; HT-1080-NT fibrosarcoma viability, CellTiter-Glo ATP luminescence, 48 h; 360,000 tested, 1.6% active; AID 686970; Potency, µM (highest dose often 46.1 µM), inactives show at the highest dose activity, negative = less viability, usual class: cytotoxic;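 further: NT is the 2HG producing partner of a matched IDH1 knockdown line; potency means the concentration at half of the fitted maximal effect; 0% = DMSO-treated cells and -100% = media-only wells without cells; nearly all actives have a fitted effect of over 55% in size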
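HT-1080-NT; 750 cells/well; 5% FBS RPMI; 48 h compound, 37 degrees C; CellTiter-Glo luminescence; curve fitting and curve-class assignment.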
IL1B secr inh = blocks inflammasome-driven IL-1 beta release; activity change, % at 57.5 µM; 360,000 tested, 4.7% active; THP-1 LPS/ATP IL-1B secretion, AlphaLISA, 16 h; hits give low values; AID 743279; in the data active means activity change below about -50%; inconclusive means mostly about -30% to -49%
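Secreted IL-1B measured by AlphaLISA bead assay after 16 h compound exposure of THP-1 cells; compounds (final up to 57.5 uM) added 1 h before LPS (250 ng/mL) and ATP (1.25 mM) stimulation; lower signal means less secretion.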
TDP1 cell noCPT = qHTS for Inhibitors of human tyrosyl-DNA phosphodiesterase 1 (TDP1): qHTS in cells in absence of CPT | DT40 Tdp1-/- hTDP1 cells, no CPT, ATP luminescence, 48 h | Potency, µM (top dose mostly 46.2 µM), for the others: at the highest dose activity change, negative = growth inhibition, hits mostly inhibitors | 420,000 tested, 15% active | AID 686978, 2013; further: potency means the concentration at half of the fitted maximal effect; nearly all actives have a fitted effect of over 55% in size
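Chicken DT40 Tdp1-/- cells stably complemented with human TDP1 were seeded at 400 cells/well with DMSO in place of 20 nM camptothecin. After compound pinning, cells grew at least 48 hr at 37 °C; viability read by CellTiter-Glo luminescence.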
ELG1 DNA repair = ELG1-dependent DNA repair inhibition. HEK293T ELG1-luciferase reporter, luminescence, 16 h; DNA damage induced by 5-fluorouridine. Potency, µM (highest dose often 46.1 µM), for the others: at the top dose activity change, negative = inhibition, actives largely listed as inhibitors. 330,000 tested, 2.3% active. AID 504467; further: potency means the concentration at half of the fitted maximal effect; nearly all actives have a fitted effect of over 55% in size
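5-Fluorouridine DNA damage + compound/DMSO, 2,000 cells/well, 16 h, 37 °C/5% CO2. ONE-Glo, 30 min RT, luminescence. Readout = decrease in reporter signal.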
HT1080 IDH1KD tx = HT-1080 IDH1 knockdown cell toxicity (counter line). Potency, µM (highest dose often 46.1 µM), inactives show at the top dose activity, negative = toxicity, usual class: cytotoxic. 360,000 tested, 2% active. HT-1080 IDH1 knockdown viability, ATP luminescence, 48 h;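 further: potency means the concentration at half of the fitted maximal effect; 0% = DMSO wells and -100% = cell-free medium wells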
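Viability of IDH1-knockdown HT-1080 fibrosarcoma cells was assessed by CellTiter-Glo after 48 h at 37 °C with titrated compound; concentration-effect curves were classified by fit quality and response size.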
TDP1 cell CPT = DT40-hTDP1 cell growth loss with CPT; 420,000 tested, 12% active; chicken DT40 Tdp1-/-;hTDP1 cells + 20 nM CPT, ATP luminescence, 48 h; Potency, µM (highest dose often 46.2 µM), inactives show at the highest dose activity change, negative = growth inhibition, hits mostly inhibitors; further: potency means the concentration at half of the fitted maximal effect; nearly all actives have a fitted effect of over 55% in size
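Chicken DT40 Tdp1-/- cells stably complemented with human TDP1 were seeded at 400 cells/well in medium containing 20 nM camptothecin, exposed to pin-transferred compounds, and grown at 37 °C for at least 48 hr. Viability was read as ATP luminescence.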
The depositor's hits bear a star; u = inconclusive; x = no result shown. An excerpt weighted towards active compounds, which were near 19% of everything screened. Unless noted, the call rests on the fitted dose curve; in most records, active means well fitted curve in the direction sought with a large enough effect; inconclusive means small, poorly fitted or top-dose-only effect, or another doubt; inactive means no such curve, though single readings can be large; an effect the other way counts as inactive or inconclusive. Unless noted, on the % scale 0 is the no-effect control and ±100 the full control effect.

SMILES | HT1080-NT tox | IL1B secr inh | TDP1 cell noCPT | ELG1 DNA repair | HT1080 IDH1KD tx | TDP1 cell CPT
CCOc1ccccc1N1CCN(C(=O)c2cc3ccccc3cc2OC)CC1 | u | -7 | 4.6µM* | 4% | 5.2µM* | 3.7µM*
CC(O)(c1ccc(F)c(F)c1)c1nc(-c2ccc(S(C)(=O)=O)cc2)cs1 (stereo unspecified) | -20% | 3 | 16µM* | x | u | u
Cc1ccc(-c2nnn(CC(=O)N(Cc3cccs3)C(C(=O)NC3CCCC3)c3ccco3)n2)o1 (stereo unspecified) | 3% | -3 | -24% | 0% | 4% | -30%
CCOc1ccc(-c2cc3c(=O)n(CC(=O)Nc4c(C)cccc4C)ccn3n2)cc1 | x | x | -12% | x | x | -1%
O=C1C(Cc2ccc(F)cc2)SC(=Nc2ccccc2)N1c1ccccc1 (stereo unspecified) | -6% | 0 | 23µM* | 2% | -5% | u
CCCCNC(=O)[C@@H]1CC=C[C@@H]2CCN(Cc3ccc(Cl)c(Cl)c3)C(=O)[C@@H]21 | 19% | -7 | 8.9µM* | x | -9% | 11µM*
CCc1ccc(CNC(=O)c2ccc(CSc3nc4ccncc4n3Cc3ccc(OC)cc3)cc2)cc1 | x | x | u | x | x | 23µM*
CCOc1ccccc1CNCCO | 2% | 2 | 9% | 1% | 5% | -5%
Cc1nc2ccccc2n1CCc1nc2c3ccccc3nc(SCC(=O)Nc3ccc(C(C)C)cc3)n2n1 | x | x | 9.2µM* | x | x | 12µM*
O=C(Nc1cnccn1)c1ccc(F)cc1Cl | 2% | 10 | -20% | -1% | 2% | -16%
COc1ccc2sc(NC(=O)NC(=O)c3c(Cl)cccc3Cl)nc2c1 | -3% | -88* | u | -7% | -11% | -22%
COc1ccc(CCn2c(C)cc(C(=O)CCl)c2C)cc1OC | u | -100* | 5.2µM* | -16% | u | 6.5µM*
Cc1ccc(C2=CSC3=NNC4(CCCCC4)NN23)cc1 | -6% | 0 | 23µM* | -1% | -16% | u
O=C(CSc1nc(=O)n(Cc2ccccn2)c2c1CCC2)Nc1ccccc1 | x | x | -22% | x | x | 0%
COc1cccc(C(=O)Nc2ccc3c(cc2=O)[C@@H](NC(C)=O)CCc2cc(OC)c(OC)c(OC)c2-3)c1 | 5.8µM* | 55 | 2.9µM* | u | 4.6µM* | 6.5µM*
O=C(Nc1ccn(CCCN(CCCn2ccc(NC(=O)OCc3ccccc3)nc2=O)CCc2cc3ccccc3[nH]2)c(=O)n1)OCc1ccccc1 | u | 82 | u | x | 18µM* | u
N#CC1=C(Nc2ccccc2Cl)SC2(CCCC2)NC1=O | 2% | -5 | 18µM* | x | u | 16µM*
COc1ccccc1OCC(=O)NNC(=S)NC(=O)c1ccco1 | -27% | 4 | 18µM* | -6% | -29% | u
COc1ccc(NC(=O)NC2COc3ccccc3C2)c(OC)c1 (stereo unspecified) | x | x | -5% | x | x | -11%
CCN(C(=O)N(CC)c1ccccc1)c1ccccc1 | u | 17 | u | u | 9% | -14%
COc1ccc(NC(=O)CN(C)C(=O)/C=C/c2ccc(S(=O)(=O)N3CCCCCC3)cc2)cc1 | -6% | -16 | 18µM* | u | u | u
Cc1cccc(NC(=O)Cn2cnc(S(=O)(=O)N3CCCC3)c2)c1C | -3% | -30 | 15% | 13% | -1% | -16%
COCCN(C(=O)COC(=O)/C=C/c1ccc2ccccc2n1)c1c(N)n(Cc2ccccc2)c(=O)[nH]c1=O | -28% | 0 | u | 12µM* | u | u
CC(C)NC(=O)C1(C)CCCN1Cc1ccccc1C#N (stereo unspecified) | 54% | 31 | u | x | 24% | u
Oc1ccc(N=Nc2cccc(C(F)(F)F)c2)cc1C=Nc1ccc(N2CCOCC2)cc1 | -3% | 42 | 18µM* | -16% | -1% | 23µM*
SMILES | HT1080-NT tox | IL1B secr inh | TDP1 cell noCPT | ELG1 DNA repair | HT1080 IDH1KD tx | TDP1 cell CPT
O=C(Nc1ccc(F)cc1)N(Cc1ccco1)Cc1cc2cc3c(cc2[nH]c1=O)OCO3 | -18% | u | 23µM* | 23µM* | -5% | u
O=C(CSc1cn(CCNC(=O)c2ccccc2F)c2ccccc12)Nc1ccc(F)cc1 | x | x | 23µM* | x | x | 23µM*
O=C(c1ccco1)N1CCC2(CCN(Cc3nccs3)CC2)CC1 | x | x | -13% | x | x | 1%
O=[N+]([O-])c1cc(CN2CCCC2)c2cccnc2c1O | 16µM* | -3 | u | -1% | u | 3%
CN(Cc1ccc(F)cc1)C(=O)CN1CCN(S(=O)(=O)c2ccc3c(c2)OCCCO3)CC1 | -3% | -27 | u | x | 4% | -26%
CCCCNC(=O)C1CCN(C(=O)N2CC(C)Oc3ccc(Cl)cc32)CC1 (stereo unspecified) | x | x | 21µM* | x | x | u
O=C(c1ccc2c(Cl)c3c(nc2c1)CCCC3)N1CCN(c2ccc(Cl)cc2)CC1 | x | x | u | x | x | -19%
CC1(c2ccccc2)NC(=O)N(CC(=O)N2CCN(S(=O)(=O)c3cccc(C(F)(F)F)c3)CC2)C1=O (stereo unspecified) | -7% | 6 | -5% | x | -4% | -24%
COc1ccccc1CN1CCCC(C(=O)N(C)Cc2ccccc2)C1 (stereo unspecified) | -4% | -1 | u | -16% | -19% | u
CNc1ccnc(-c2ccccc2C)n1 | x | x | 33% | x | x | 2%
COc1ccc(-n2nnnc2S(=O)(=O)Cc2ccc(C(=O)O)cc2)cc1 | 14µM* | -87* | 16µM* | u | 7.9µM* | 15µM*
O=C(NCCSc1c[nH]c2ccccc12)c1ccc(Br)o1 | 0% | -10 | u | -13% | 13% | 5%
CCOC(=O)c1cnc(SC)nc1Nc1cccc2ccccc12 | -6% | 18 | u | -28% | 9% | u
COc1ccc(-c2nc3scc(CCNS(=O)(=O)c4ccc(F)cc4F)n3n2)cc1OC | x | x | 18µM* | x | x | u
CCc1ccc([C@@H]2C[C@H]3[C@@H](CN2S(=O)(=O)c2ccc(C)cc2)C(=O)C[C@@H](c2ccc(C)cc2)N3S(=O)(=O)c2ccc(C)cc2)cc1 | 1% | 91 | u | x | 15% | -9%
